IL1B secr inh – inhibitors of inflammasome signaling (IL-1 beta secretion) | THP-1 LPS/ATP IL-1B secretion, AlphaLISA, 16 h; active compounds read low | activity change, % at 57.5 µM | actives 4.7% (n = 360,000); in the data active = activity change below about -50%; inconclusive = mostly about -30% to -49%
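THP-1 cells pretreated 1 hr with compounds (up to 57.5 uM final), then stimulated with LPS (250 ng/mL final) plus ATP (1.25 mM final); secreted IL-1B measured by AlphaLISA after 16 hr, decreased signal indicating inhibition.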
DT40 TDP1 no CPT – qHTS for Inhibitors of human tyrosyl-DNA phosphodiesterase 1 (TDP1): qHTS in cells in absence of CPT; DT40 Tdp1-/- hTDP1 cells, no CPT, ATP luminescence, 48 h; Potency, µM (highest dose often 46.2 µM), usual class: inhibitors; actives 15% (n = 420,000); AID 686978, 2013; also: nearly all actives have a fitted effect of over 55% in size
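DT40 Tdp1-/-;hTDP1 cells, no CPT (DMSO vehicle only), 400 cells/well; compounds pin-transferred; ≥48 hr, 37 °C; CellTiter-Glo 30 min RT dark, luminescence read.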
D3 antag – antagonists of human D3 dopamine receptor. actives 2.5% (n = 360,000). D3R cells, DiscoveRx beta-arrestin luminescence, antagonist mode; active compounds read low. max response, negative = inhibition, %; in the data active = max response below about -50%; inconclusive = no clear call, values can overlap the other calls
Target sequence (P35462 whole entry, looked up): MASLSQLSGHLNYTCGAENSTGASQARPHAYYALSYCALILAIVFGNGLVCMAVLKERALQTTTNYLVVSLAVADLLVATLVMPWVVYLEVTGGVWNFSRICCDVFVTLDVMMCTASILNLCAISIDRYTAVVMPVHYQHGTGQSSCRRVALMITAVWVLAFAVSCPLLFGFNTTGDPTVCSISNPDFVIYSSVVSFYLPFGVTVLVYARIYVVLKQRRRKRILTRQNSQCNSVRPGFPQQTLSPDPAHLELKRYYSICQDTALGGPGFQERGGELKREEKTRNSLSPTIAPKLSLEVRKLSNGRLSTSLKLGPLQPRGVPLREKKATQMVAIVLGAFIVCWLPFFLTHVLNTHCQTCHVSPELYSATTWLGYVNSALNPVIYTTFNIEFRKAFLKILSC
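Cells plated overnight at 1500 cells/well, then exposed to library compounds with dopamine controls for 90 minutes at 37 degrees C. DiscoveRx reagent added for 30–60 minutes at room temperature; luminescence read, quantitative HTS format.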
DT40 TDP1 CPT – growth inhibition of DT40 Tdp1-/-;hTDP1 cells with camptothecin (screen for TDP1 inhibitors); chicken DT40 Tdp1-/-;hTDP1 cells + 20 nM CPT, ATP luminescence, 48 h; actives 12% (n = 420,000); Potency, µM (doses to about 46.2 µM), hits mostly inhibitors; also: nearly all actives have a fitted effect of over 55% in size
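Cell growth measured by CellTiter-Glo luminescence after a minimum 48 h, 37 C compound exposure with 20 nM CPT in Tdp1-knockout DT40 cells stably expressing hTDP1, seeded 400/well; qHTS titration format.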
DRD3 agonist – activates the human D3 dopamine receptor. D3R DiscoveRx beta-arrestin cells, luminescence, 90 min. max activation, %. actives 0.58% (n = 410,000); in the data active = max activation above about 30%
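Agonist mode: compounds and dopamine controls were applied to plated cells for 90 min at 37 degrees C after an overnight attachment at 1500 cells/well. Luminescent read-out followed 30 - 60 minutes at room temperature with DiscoveRx detection reagent.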
ClpP mod – qHTS Assay for Activators of ClpP; purified B. subtilis ClpP, FRET peptide cleavage, 20 min; ATP-dependent Clp protease proteolytic subunit (Bacillus subtilis (strain 168)), P80244; Potency, µM (doses to about 57.5 µM); actives 1.9% (n = 340,000); active = well fitted falling curve with a large enough effect; inconclusive = small, poorly fitted or top-dose-only effect; inactive = no such curve, though single readings can be large or run the other way; also: the source files actives as falling curves though it sought activators and does not explain the sign; nearly all actives have a fitted effect of over 65% in size
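FRET quenching reversal measured ClpP activation: 10 microg/mL B. subtilis ClpP at pH 8 with the FRET-FV decapeptide, read at 430 nm after 320 nm excitation. The 20-min minus 0-min signal was scaled between DMSO/no-enzyme wells and ADEP (5.8 microM final).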
A number is an active result; . = inactive; ? = inconclusive; / = no result shown; ! = not confirmed by another sample. Sampled rows, rich in hits. Any-hit rate of the full collection: about 21%. Unless noted, calls follow the shape of the dose curve; as a rule, active = well fitted inhibition curve with a large enough effect; inconclusive = small, poorly fitted or top-dose-only effect; inactive = flat fitted curve, though single readings scatter.

SMILES	IL1B secr inh	DT40 TDP1 no CPT	D3 antag	DT40 TDP1 CPT	DRD3 agonist	ClpP mod
CC(C)(C)c1ccc(OCCCN2CCCC2)cc1	.	13µM	.	?	.	.
O=NN(Cc1cccnc1)C(=O)NC1CCCCC1	.	?	.	?	.	.
O=C(Nc1ccncc1)c1ccc(-c2ccccc2)cc1	.	2.9µM	.	3.3µM	.	.
COCCCC1CCN(C(=O)C2CCC(=O)N(CCc3cccc(F)c3)C2)CC1 (configuration not stated)	.	.	.	.	.	.
COC(=O)c1sccc1NC(=S)N1CCN(c2cccc(C)c2C)CC1	.	23µM	.	18µM	.	.
COC(=O)Cc1[nH]nc2c1C(C1C=CCCC1)C(C#N)=C(N)O2 (configuration not stated)	-61.6	25.9µM	.	?	.	7.08µM
CC(C)(C)n1nnnc1C(c1cc2ccccc2o1)N1CCCC1 (configuration not stated)	.	.	.	.	.	.
Cc1ccc(SCCNC(=O)CN(c2cccc(C)c2C)S(C)(=O)=O)cc1	/	?	/	?	.	.
Cc1cccc(CNS(=O)(=O)c2ccc3[nH]c(=O)ccc3c2)c1	/	.	/	?	.	.
CCN1CCC(N(Cc2ccc3c(c2)OCO3)C(=O)Nc2cc(Cl)ccc2C(=O)OC)CC1	/	7.31µM	/	13µM	.	.
CCn1c(=N)c(C(=O)NC)cc2c(=O)n3cccc(C)c3nc21	.	16µM	.	?	.	.
CNc1nc(N/N=C/c2cc([N+](=O)[O-])ccc2F)nc(Nc2ccccc2)n1	-97	7.3µM	.	13µM	.	.
c1ccc(-c2nnc(-c3ccco3)o2)cc1	.	.	.	.	.	14µM
Cc1ccc(C)c(N2CCN(C(=O)c3ccc(CS(=O)Cc4ccc(Cl)cc4)o3)CC2)c1 (configuration not stated)	.	?	.	?	.	.
Nc1ccccc1C(=O)/C=C/c1ccc2c(c1)OCO2	.	?	.	?	.	.
Cc1cc(Br)ccc1NC(=O)CNC(=O)CSc1nccn1C	.	.	.	.	.	.
Cn1c(CN2CCOCC2)nc2cc(NC(=O)c3ccccc3Cl)ccc21	.	.	?	.	.	.
O=C(COc1cccnc1[N+](=O)[O-])NCc1ccc(F)cc1	.	.	.	.	.	.
COc1ccc(N2C(=O)/C(=C\c3ccco3)N=C2SCC(=O)NC(C)(C)C)cc1Cl	?	?	.	?	.	.
Cc1ccc2cc(F)ccc2n1	.	.	.	.	.	.
CCN1C(=O)[C@H]2[C@@H](c3ccc(SC4CCCCC4)cc3)N3CCCC[C@@]3(C(=O)OC)[C@H]2C1=O	.	16µM	.	15µM	.	.
COc1ccc(-c2nc(N3CCOCC3)nc3n[nH]c(N)c23)cc1	-70	18µM	.	18µM	.	.
CCNc1ccc(Br)cc(C(=O)/C=C/c2ccc3c(c2)OCO3)c1=O	.	?	.	29µM	.	.
COc1ccccc1Nc1ncnc2c1cnn2-c1cccc(C)c1	.	?	.	?	.	.
C[C@@]12CCC=C[C@H]1[C@H](c1ccccc1Br)N(Cc1ccccc1)C2=O	.	16µM	.	?	.	.
SMILES	IL1B secr inh	DT40 TDP1 no CPT	D3 antag	DT40 TDP1 CPT	DRD3 agonist	ClpP mod
COc1cccc(CNc2nc3cc(-c4ccccc4CO)sc3c(=O)n2C)c1	.	?	.	18µM	.	?
Cc1ccc(-n2c(=O)[nH]c3sc4c(c3c2=O)CCNC4)cc1C	/	.	/	?	.	.
COc1cc(NS(=O)(=O)c2c(C)oc3c(F)c(F)c(F)c(F)c23)cc(OC)c1OC	.	18µM	.	23µM	.	.
O=c1cc(/C=C/c2cccs2)[nH]c2ccccc12	.	2.06µM	.	2.59µM	.	.
COc1ccc(C(=O)c2nccc3ccccc23)cc1	.	.	.	.	.	/
Cc1ccc2c(c1)c1nc3ccccc3nc1n2CCN1CCOCC1	-58	18µM	.	?	.	.

Compound activity as filed in PubChem.
